Screens: PubChem, National Center for Advancing Translational Sciences (NCATS)
HP1b chromo inh: inhibitors of HP1-beta chromodomain binding to methylated histone tails; P83916; AlphaScreen HP1-beta / biotin-H3K9me3 peptide binding; Potency, µM (top dose mostly 114 µM), inactives show top-dose activity change, negative = inhibition, hits mostly inhibitors; 390,000 compounds, 0.56% hits; AID 540317; note: potency is the fitted concentration of half-maximal effect; nearly all actives have a fitted effect of over 70% in size
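AlphaScreen: HP1-beta (50 nM) preformed 30 min with biotin-H3(1-18)K9me3 peptide (50 nM) in PBS pH 7.4, 0.01% Tween-20. Compound added for 30 min at RT, then streptavidin donor/nickel chelate acceptor beads (10 ug/mL) for 30 min.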
BAZ2B block: blocks human BAZ2B; Q9UIF8; AlphaScreen BAZ2B-H3K14Ac peptide displacement; Potency, µM (titrated, usually from 114 µM), for the others: at the highest dose activity change, negative = inhibition, hits mostly inhibitors; 360,000 compounds, 4.4% hits; AID 504333; note: potency is the fitted concentration of half-maximal effect; % is set by controls: 0 for no effect and ±100 for the full control effect; nearly all actives have a fitted effect of over 60% in size
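Complex of BAZ2B and biotin-H3K14Ac (50 nM apiece) forms over 30 min at RT, then faces library compounds up to 110 uM for another 30 min; AlphaScreen beads added, 20 min dark incubation, luminescence read.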
PI5P4K alpha inh: blocks human PI5P4K alpha kinase activity; P48426; PI5P4Kalpha enzyme, ADP-Glo luminescence, 60 min; active compounds read low; max response, %; 330,000 compounds, 1.2% hits; AID 652105; active = max response of -50% or lower; inconclusive = between -30% and -50%; inactive = -30% or higher; note: value at the top dose of about 77 µM; % is set by controls: 0 for no effect and ±100 for the full control effect
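Reactions run in 0.038 M HEPES pH 7.4, 0.28 mM EGTA, 0.1% CHAPS and 5% DMSO, with PI5P4Kalpha, substrate, compound and 5 microM ATP final, one hour at room temperature. Readout is ADP-Glo luminescence.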
JMJD2A Tudor inh: inhibitors of human JMJD2A Tudor domain; O75164; AlphaScreen JMJD2A-Tudor / H3K4me3 peptide binding; Potency, µM (highest dose often 114 µM), inactives show top-dose activity change, negative = inhibition, usual class: inhibitors; 390,000 compounds, 4.4% hits; AID 504339; note: potency is the fitted concentration of half-maximal effect; % is set by controls: 0 for no effect and ±100 for the full control effect; nearly all actives have a fitted effect of over 50% in size
G9a inh: G9a (human) methyltransferase inhibition; 350,000 compounds, 8.8% hits; Potency, µM (highest dose often 102 µM), for the others: top-dose activity, negative = inhibition, hits mostly inhibitors; G9a H3K9 monomethylation, AlphaScreen, 2 h; Q96KQ7; note: potency is the fitted concentration of half-maximal effect; % is set by controls: 0 for no effect and ±100 for the full control effect; nearly all actives have a fitted effect of over 75% in size
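Enzyme 20 nM + cpd, 15 min RT; add b-H3K9 pep 500 nM / SAM 20 uM; 2 h RT; anti-H3K9me1 Ab 0.5 ug/mL + SA donor / anti-rabbit acceptor beads 20 ug/mL each, 10 min; AlphaScreen read.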
L3MBTL1 inh: inhibitors of human L3MBTL1. Q9Y468. AlphaScreen L3MBTL1–H3K9me1 peptide binding. Potency, µM (doses to about 57.1 µM), for the others: at the highest dose activity, negative = inhibition, usual class: inhibitors. 230,000 compounds, 0.66% hits; note: potency is the fitted concentration of half-maximal effect; % is set by controls: 0 for no effect and ±100 for the full control effect; nearly all actives have a fitted effect of over 60% in size
Target sequence (Q9Y468 whole entry, looked up): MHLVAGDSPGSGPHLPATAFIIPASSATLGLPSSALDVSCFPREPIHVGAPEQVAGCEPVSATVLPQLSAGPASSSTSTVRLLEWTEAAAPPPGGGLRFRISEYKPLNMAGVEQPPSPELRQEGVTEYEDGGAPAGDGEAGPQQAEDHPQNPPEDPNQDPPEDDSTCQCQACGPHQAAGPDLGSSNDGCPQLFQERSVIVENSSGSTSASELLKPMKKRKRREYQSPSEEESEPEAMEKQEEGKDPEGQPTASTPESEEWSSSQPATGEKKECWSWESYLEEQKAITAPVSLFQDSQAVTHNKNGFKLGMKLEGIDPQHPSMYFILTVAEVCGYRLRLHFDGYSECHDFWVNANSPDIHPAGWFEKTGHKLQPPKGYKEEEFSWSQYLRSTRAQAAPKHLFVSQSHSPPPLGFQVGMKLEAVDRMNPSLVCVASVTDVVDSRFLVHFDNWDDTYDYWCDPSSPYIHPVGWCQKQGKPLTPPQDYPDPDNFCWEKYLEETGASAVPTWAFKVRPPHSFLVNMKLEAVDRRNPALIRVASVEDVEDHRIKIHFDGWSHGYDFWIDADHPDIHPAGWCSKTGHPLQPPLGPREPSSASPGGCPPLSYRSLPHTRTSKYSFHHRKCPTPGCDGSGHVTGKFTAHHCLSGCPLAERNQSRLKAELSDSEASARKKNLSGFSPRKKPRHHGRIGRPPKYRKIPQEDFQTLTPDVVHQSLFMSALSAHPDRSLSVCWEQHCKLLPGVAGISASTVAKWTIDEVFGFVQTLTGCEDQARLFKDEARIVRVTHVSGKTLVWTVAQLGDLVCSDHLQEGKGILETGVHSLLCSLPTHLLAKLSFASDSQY
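Displacement of a biotinylated histone H3(1-15) peptide monomethylated at Lys9 (75 nM) from L3MBTL1 (50 nM) was measured by AlphaScreen after a 30 min room-temperature compound incubation; cefsulodin titration served as intraplate control.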
The depositor's hits bear a star; ? = inconclusive; . = not tested or not shown; [ ] = remark or other dose. Shown are actives, neighbours in structure and some others; about 11% of the full set was active somewhere. Unless noted, calls come from the whole dose curve; as a rule, active = well fitted inhibition curve with a large enough effect; inconclusive = small, poorly fitted or top-dose-only effect; inactive = no such curve, though single readings can be large or run the other way.

SMILES	HP1b chromo inh	BAZ2B block	PI5P4K alpha inh	JMJD2A Tudor inh	G9a inh	L3MBTL1 inh
O=C1NC(Cc2ccccc2)C(=O)N1Cc1ccccc1 (stereo not drawn)	13%[57 µM]	.	-2	-6%	.	.
Cc1ccc(CN2CCCn3nc(C(=O)NCCN(C)C)cc3C2=O)cc1	-9%	-35%	.	-4%	-14%[12.7 µM]	.
CCN(CC)C(=O)CSc1nnc2[nH]c(=O)cc(C)n12	23%	0%	.	-4%	-2%[59 µM]	.
COc1cccc(OCc2cc(=O)n3c(-c4ccccc4)csc3n2)c1	12%	?	.	-33%	4%[59 µM]	.
Cc1cccc(C)c1NC(=S)Nc1ccc(F)cc1	23%	-22%	1	-10%	0%	-1%
O=C(NC1CCCCC1)C(c1ccccc1)n1c(=O)c(-c2ccco2)nc2ccccc21 (stereo not drawn)	.	.	-80*	.	.	.
Cc1ccc(Nc2c(-c3ccccn3)nc3ccc(C)cn23)cc1	8%	.	4	45µM*	?	.
COc1ccc(-c2cn3nc(N4CCCC(C(=O)NCc5ccccc5OC)C4)sc3n2)cc1 (stereo not drawn)	6%	-8%	.	-17%	-37%[59 µM]	.
COc1cc2[nH]c(=S)nc(NCc3cccnc3)c2cc1OC	64%	-18%	-1	-5%	45µM*	.
Cc1cc(C)c[n+](-c2[nH]c(=O)sc2/C=N/N=C(\N)[S-])c1	6%	?	0	-11%	40µM*	-2%
CCn1c(=O)n(CC)c2cc(N3CCCC3)c(NC(=O)c3ccccc3)cc21	1%	?	2	-29%	40µM*	.
Cc1ccc(C(=O)CSc2nnc(-c3ccco3)n2C)cc1	-17%	-14%	-56*	8.9µM*	.	7%
CN(C)c1ccc(/C=C/C(=O)c2ccccc2)cc1[N+](=O)[O-]	?	14µM*	-1	45µM*	?	?
O=C(CCCn1c(=O)[nH]c2ccccc2c1=O)N1CCN(c2ccccc2)CC1	5%	-9%	.	-9%	-8%[59 µM]	.
COC(=O)COc1ccc(-c2nccc(-c3ccc(Br)cc3)n2)cc1	10%	4%	-16	16µM*	6%	.
Oc1ccc(Br)cc1CNc1cccc2cccnc12	19%	?	6	?	16%[0.501 µM]	-3%[2.29 µM]
CCn1cc(/C=C(\NC(=O)c2ccccc2Cl)C(=O)NCCCn2ccnc2)c2ccccc21	5%	?	.	?	-32%[59 µM]	.
COc1ccc(/C=N/n2cncn2)cc1COc1ccc(NC(C)=O)cc1	-4%	7%	-9	50µM*	2%[12.7 µM]	1%[11.4 µM]
O=C(c1cccc(F)c1)N1CCC[C@@]2(CCN(c3ncccn3)C2)C1	.	.	.	.	0%[12.7 µM]	.
COc1ccccc1N1CCN(C(=O)Cn2ncc3c(=O)oc4ccccc4c32)CC1	36%	.	.	-10%	-3%[59 µM]	.
Cc1ccc(Cc2c(C)nc3nc(SCC(=O)NCCCN4CCCCCC4)nn3c2C)cc1	-23%	?	1	-30%	35µM*	.
Cc1ccc(C2Nc3ccccc3-n3c(-c4ccccc4)c4c(=O)n(C)c(=O)n(C)c4c32)o1 (stereo not drawn)	46%	4%	.	-12%	-28%[59 µM]	.
COc1cccc(-c2n[nH]c(=S)n2Cc2ccco2)c1	-23%	-36%	?	20µM*	3.2µM*	.
Cc1ccc(-c2nc(NCc3ccco3)n(C(=O)c3ccco3)n2)cc1	8%	8%	2	-15%	-3%	.
Cc1ccc(S(=O)(=O)Nc2c(C)nn(C)c2C)cc1C	19%	-1%	-4	-4%	16%[59 µM]	2%
SMILES	HP1b chromo inh	BAZ2B block	PI5P4K alpha inh	JMJD2A Tudor inh	G9a inh	L3MBTL1 inh
Cc1ccc(OCCn2c(CNc3cccc(C)c3)nc3ccccc32)cc1	-9%	?	.	?	-45%[59 µM]	.
CCC(=O)N1CCc2cc(S(=O)(=O)NCCC(=O)NC(C)c3ccccc3)ccc21 (stereo not drawn)	47%	.	.	3%	1%[59 µM]	.
OC1CCCN(CC(O)COC(c2ccc(F)cc2)c2ccc(F)cc2)C1 (stereo not drawn)	-12%	50µM*	1	10µM*	45µM*	.
Cc1ccc2c(c1)c(=O)c(C(=O)c1ccc3c(c1)OCO3)cn2Cc1cccc(F)c1	22%	-23%	.	-11%	-3%[59 µM]	.
NS(=O)(=O)c1ccc(NC2=CC(c3ccc([N+](=O)[O-])cc3)N(c3ccc(S(N)(=O)=O)cc3)C2=O)cc1 (stereo not drawn)	2%	?	-16	-32%	22µM*	-23%
Cc1ccc(N=Nc2c(C)[nH]n(-c3ccccc3)c2=O)c(C)c1	22µM*	13%	?	11µM*	-14%	41%
COC(=O)c1ccc(N=Nc2c(C)[nH]n(-c3ccccc3)c2=O)cc1	?	?	5	?	8.9µM*	.
Cc1cc2oc(=O)cc(CN3CCC(C)CC3)c2cc1Cl	41%	0%	.	5%	-16%[59 µM]	9%
Cc1cc(C)c(NC(=O)C2CCCN(C(=O)c3cnn(-c4ccccc4)c3-n3cccc3)C2)c(C)c1 (stereo not drawn)	38%	-11%	.	-8%	2%[59 µM]	.
COCC(=O)N1CCC[C@@]2(CCN(Cc3nccs3)C2)C1	.	.	.	.	1%[12.7 µM]	.
O=C(CSc1nc2ccccc2s1)Nc1ccc(N2CCOCC2)c(Cl)c1	23%	4%	7	-22%	7.1µM*	-1%
Cc1ccc(NC(=O)CC(C)S(=O)(=O)c2ccc3c(c2)NC(=O)CO3)c(C)c1 (stereo not drawn)	20%	2%	.	-11%	1%[59 µM]	.
O=c1c2ccccc2sn1-c1ccc(S(=O)(=O)N2CCCC2)cc1	1.4µM*	7.1µM*	.	11µM*	.	2%
C/C(=N\NC(=O)c1nc2ccccn2c1C)c1cc2ccccc2o1	25%	-20%	2	-12%	-14%	.
CC(C)CCn1c(=O)c2sccc2n2c(CCCC(=O)NC(C)c3ccccc3)nnc12 (stereo not drawn)	35%	-10%	.	-6%	1%[59 µM]	.
O=C1N=C(N2CCN(c3ccccc3)CC2)S/C1=C/c1ccco1	3%	45µM*	-23	?	50µM*	-2%
O=C(Nc1cccc2c(=O)[nH][nH]c(=O)c12)c1ccc([N+](=O)[O-])cc1	.	.	-65*	.	.	.
CCNC(=O)CCSc1nnc(-c2ccc(O)cc2)o1	-3%	1%	.	0%	13µM*	.
CN1CCc2c(sc(N)c2C(=O)O)C1	-13%	-17%	-15	-12%[11.4 µM]	28µM*	0%
O=C(CCN1C(=O)/C(=C\c2ccccc2Cl)SC1=S)Nc1cccnc1	-20%	?	1	?	33%	.
Cc1nc2nc(SCC(=O)NCCCN3CCCC3)nn2c(C)c1Cc1ccccc1Cl	-11%	-13%	-5	-35%	79µM*	.
CCCc1nc(NC(=O)c2ccccc2)nc(NC(=O)c2ccccc2)n1	24%	19%	0	-12%	71µM*	?
